# Assay results: the supplement of paper PMC6555819
# Assays:
# Assay in all cases: PBM binding z-score (relative to random genomic background probes); higher = stronger binding; sequences stand for … in GC…GCGATTGACAGCGTAGAATGAAGG
# [1] = test system: PPARg:RXRa DBDmut IVT, anti-RXR (DBD mutation: RXRa K156A/R161A, NR concentration 270 nM, RXRa partner concentration 90 nM)
# Summary of the method: (§1)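 Ligand-free nuclear receptor dimers were applied to custom Agilent 4×180K protein-binding microarrays whose double-stranded probes carried direct-repeat seeds, single-nucleotide variants, half-site ablations and random human genomic background sequences in 34-nt variable regions. Incubation lasted 1 h. Binding z-scores were computed against the random background probes from regression-normalized fluorescence.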
# [2] = test system: PPARg:RXRa IVT, anti-PPARg (NR concentration 270 nM, RXRa partner concentration 90 nM)
# Summary of the method: as §1
# [3] = test system: PPARg DBDmut:RXRa IVT, anti-PPARg (DBD mutation: PPARg1 K132A/R137A, NR concentration 270 nM, RXRa partner concentration 90 nM)
# Summary of the method: as §1
# [4] = test system: PPARg DBDmut IVT, anti-PPARg (DBD mutation: PPARg1 K132A/R137A, NR concentration 270 nM)
# Summary of the method: as §1
# [5] = test system: PPARg homodimer (NR concentration 180 nM)
# Summary of the method: as §1
# [6] = test system: PXR:RXRa (NR concentration 270 nM, RXRa partner concentration 90 nM)
# Summary of the method: as §1
# [7] = test system: PXR homodimer (NR concentration 270 nM)
# Summary of the method: as §1
# [8] = test system: RARa:RXR (NR concentration 270 nM, RXRa partner concentration 90 nM)
# Summary of the method: as §1
# [9] = test system: RARa homodimer (NR concentration 270 nM)
# Summary of the method: as §1
# [10] = test system: RARb:RXRa (NR concentration 270 nM, RXRa partner concentration 90 nM)
# Summary of the method: as §1
sequence,measurement,setting,value
ATCGAAAGGTCGAGGTGAATATAGAGAAAGGGAA,PBM binding z-score,[1],0.454
same,PBM binding z-score,[2],2.9
same,PBM binding z-score,[3],1.3
same,PBM binding z-score,[4],0.685
same,PBM binding z-score,[5],1.72
same,PBM binding z-score,[6],2.6
same,PBM binding z-score,[7],0.39
same,PBM binding z-score,[8],3.39
same,PBM binding z-score,[9],1.13
same,PBM binding z-score,[10],4.2
CCTACTGGGCCATTCAGAGGTCATGGATCATATG,PBM binding z-score,[1],4.14
same,PBM binding z-score,[2],4.64
same,PBM binding z-score,[3],0.856
same,PBM binding z-score,[4],0.389
same,PBM binding z-score,[5],2.93
same,PBM binding z-score,[6],4.92
same,PBM binding z-score,[7],0.765
same,PBM binding z-score,[8],5.46
same,PBM binding z-score,[9],0.962
same,PBM binding z-score,[10],3.19
GCTAGTTGGTCAGTAAAAGGTCTCACACCGGTCG,PBM binding z-score,[1],0.501
same,PBM binding z-score,[2],0.748
same,PBM binding z-score,[3],0.0123
same,PBM binding z-score,[4],-0.176
same,PBM binding z-score,[5],0.542
same,PBM binding z-score,[6],-0.0714
same,PBM binding z-score,[7],0.00189
same,PBM binding z-score,[8],0.298
same,PBM binding z-score,[9],-0.00415
same,PBM binding z-score,[10],1.19
AGTCAAAGCTCATCTAGGTAACGTAAGATATGCT,PBM binding z-score,[1],0.59
same,PBM binding z-score,[2],1.71
same,PBM binding z-score,[3],0.357
same,PBM binding z-score,[4],0.493
same,PBM binding z-score,[5],-0.497
same,PBM binding z-score,[6],-0.42
same,PBM binding z-score,[7],-0.351
same,PBM binding z-score,[8],-0.0294
same,PBM binding z-score,[9],-0.0154
same,PBM binding z-score,[10],-0.0836
ATCGAGAGGTCGAAGGTGAGTATACCCACCCGAA,PBM binding z-score,[1],-0.545
same,PBM binding z-score,[2],1.62
same,PBM binding z-score,[3],0.516
same,PBM binding z-score,[4],0.104
same,PBM binding z-score,[5],0.129
same,PBM binding z-score,[6],2.42
same,PBM binding z-score,[7],-0.494
same,PBM binding z-score,[8],3.29
same,PBM binding z-score,[9],-0.646
same,PBM binding z-score,[10],2.8
CCTACTGGGCCATTCAGAGGTCCTTGATCATATG,PBM binding z-score,[1],4.1
same,PBM binding z-score,[2],3.15
same,PBM binding z-score,[3],-0.401
same,PBM binding z-score,[4],0.127
same,PBM binding z-score,[5],-0.0171
same,PBM binding z-score,[6],-0.621
same,PBM binding z-score,[7],-0.408
same,PBM binding z-score,[8],-0.409
same,PBM binding z-score,[9],-0.479
same,PBM binding z-score,[10],0.0641
CCTATTAGTTGACCATAAGGGCAGCCGAAGCTCG,PBM binding z-score,[1],0.366
same,PBM binding z-score,[2],0.178
same,PBM binding z-score,[3],-0.234
same,PBM binding z-score,[4],-0.298
same,PBM binding z-score,[5],1.6
same,PBM binding z-score,[6],0.00471
same,PBM binding z-score,[7],0.575
same,PBM binding z-score,[8],0.385
same,PBM binding z-score,[9],1.64
same,PBM binding z-score,[10],1.29
ATCTCTAGGTAAAGGTAGTTCAGTGAATGCAAAT,PBM binding z-score,[1],2.73
same,PBM binding z-score,[2],2.3
same,PBM binding z-score,[3],0.954
same,PBM binding z-score,[4],1.19
same,PBM binding z-score,[5],1.25
same,PBM binding z-score,[6],1.15
same,PBM binding z-score,[7],0.822
same,PBM binding z-score,[8],0.523
same,PBM binding z-score,[9],1.7
same,PBM binding z-score,[10],0.628
CCTCGGAGGCCAACAGGAGGTCAGAGCTGCCAGA,PBM binding z-score,[1],-0.0138
same,PBM binding z-score,[2],0.518
same,PBM binding z-score,[3],-0.818
same,PBM binding z-score,[4],-1.87
same,PBM binding z-score,[5],1.58
same,PBM binding z-score,[6],2.35
same,PBM binding z-score,[7],0.122
same,PBM binding z-score,[8],2.83
same,PBM binding z-score,[9],0.23
same,PBM binding z-score,[10],2.98
AGAATGAGGTTATACGTAGATCGGGGAAGAAAGT,PBM binding z-score,[1],4.33
same,PBM binding z-score,[2],2.22
same,PBM binding z-score,[3],0.772
same,PBM binding z-score,[4],-0.0447
same,PBM binding z-score,[5],1
same,PBM binding z-score,[6],1.43
same,PBM binding z-score,[7],0.718
same,PBM binding z-score,[8],1.92
same,PBM binding z-score,[9],0.264
same,PBM binding z-score,[10],1.58
GCGACTGGTGCAAAGCAGGTTACCATAAGGTTGG,PBM binding z-score,[1],-0.384
same,PBM binding z-score,[2],0.329
same,PBM binding z-score,[3],-0.718
same,PBM binding z-score,[4],-1.22
same,PBM binding z-score,[5],-0.73
same,PBM binding z-score,[6],-0.0682
same,PBM binding z-score,[7],-0.682
same,PBM binding z-score,[8],0.163
same,PBM binding z-score,[9],-1.27
same,PBM binding z-score,[10],-0.0547
TCTCGGAGGACACGAAGGCCAGAGCTTTCCAGAG,PBM binding z-score,[1],1.5
same,PBM binding z-score,[2],0.0169
same,PBM binding z-score,[3],-0.633
same,PBM binding z-score,[4],-1.61
same,PBM binding z-score,[5],-0.704
same,PBM binding z-score,[6],-0.278
same,PBM binding z-score,[7],-0.919
same,PBM binding z-score,[8],-0.235
same,PBM binding z-score,[9],-1.31
same,PBM binding z-score,[10],1.82
TAGCCTAGGTTATTCAGGGGCCAGTATAGAAAGC,PBM binding z-score,[1],0.707
same,PBM binding z-score,[2],0.703
same,PBM binding z-score,[3],0.674
same,PBM binding z-score,[4],-0.312
same,PBM binding z-score,[5],-0.0619
same,PBM binding z-score,[6],0.0716
same,PBM binding z-score,[7],-0.463
same,PBM binding z-score,[8],0.719
same,PBM binding z-score,[9],-0.306
same,PBM binding z-score,[10],1.13
GATACACGGTCAGCTAGAGGCCAGAGTATGGAAA,PBM binding z-score,[1],-0.219
same,PBM binding z-score,[2],0.135
same,PBM binding z-score,[3],-0.178
same,PBM binding z-score,[4],-0.554
same,PBM binding z-score,[5],0.453
same,PBM binding z-score,[6],-0.394
same,PBM binding z-score,[7],-0.5
same,PBM binding z-score,[8],0.205
same,PBM binding z-score,[9],-0.0449
same,PBM binding z-score,[10],2.51
CCTATTAGTTGACCATAAGGGCAACGGAAGCTCG,PBM binding z-score,[1],0.458
same,PBM binding z-score,[2],0.449
same,PBM binding z-score,[3],0.427
same,PBM binding z-score,[4],0.782
same,PBM binding z-score,[5],2.06
same,PBM binding z-score,[6],0.568
same,PBM binding z-score,[7],0.623
same,PBM binding z-score,[8],0.736
same,PBM binding z-score,[9],1.45
same,PBM binding z-score,[10],1.54
ATACCAAGGTGATCGTGAGGTCGTTGATACTAAC,PBM binding z-score,[1],0.604
same,PBM binding z-score,[2],1.28
same,PBM binding z-score,[3],0.214
same,PBM binding z-score,[4],0.382
same,PBM binding z-score,[5],1.03
same,PBM binding z-score,[6],2.86
same,PBM binding z-score,[7],1.53
same,PBM binding z-score,[8],1.82
same,PBM binding z-score,[9],0.745
same,PBM binding z-score,[10],1.42
AATACAGGGTCATCGTAGGCCAGAGTACGCACAG,PBM binding z-score,[1],2.76
same,PBM binding z-score,[2],4.32
same,PBM binding z-score,[3],1.59
same,PBM binding z-score,[4],1.19
same,PBM binding z-score,[5],1.96
same,PBM binding z-score,[6],4.94
same,PBM binding z-score,[7],0.48
same,PBM binding z-score,[8],4.82
same,PBM binding z-score,[9],0.854
same,PBM binding z-score,[10],4.37
TAGCCTAGGTCGGATCGGGCCAGTATACGCTATA,PBM binding z-score,[1],-0.693
same,PBM binding z-score,[2],-0.327
same,PBM binding z-score,[3],-0.89
same,PBM binding z-score,[4],-0.506
same,PBM binding z-score,[5],-1.19
same,PBM binding z-score,[6],-0.228
same,PBM binding z-score,[7],-0.533
same,PBM binding z-score,[8],0.382
same,PBM binding z-score,[9],-0.683
same,PBM binding z-score,[10],0.204
